Assay outcomes deposited in PubChem BioAssay by National Center for Advancing Translational Sciences (NCATS).
GLP-1R agonist = GLP-1 receptor (human) agonism. AID 624172. Potency, µM (series often up to 45.6 µM), for inactives: at the highest dose activation, usual class: activators. HEK293 GLP-1R CRE-luciferase, luminescence, 4-6 h; cells express a hypersensitive GLP-1R form. 380,000 tested, 0.007% active; note: potency is the fitted concentration of half-maximal effect; % of control where 0% means no effect
Target sequence (P43220 whole entry, looked up): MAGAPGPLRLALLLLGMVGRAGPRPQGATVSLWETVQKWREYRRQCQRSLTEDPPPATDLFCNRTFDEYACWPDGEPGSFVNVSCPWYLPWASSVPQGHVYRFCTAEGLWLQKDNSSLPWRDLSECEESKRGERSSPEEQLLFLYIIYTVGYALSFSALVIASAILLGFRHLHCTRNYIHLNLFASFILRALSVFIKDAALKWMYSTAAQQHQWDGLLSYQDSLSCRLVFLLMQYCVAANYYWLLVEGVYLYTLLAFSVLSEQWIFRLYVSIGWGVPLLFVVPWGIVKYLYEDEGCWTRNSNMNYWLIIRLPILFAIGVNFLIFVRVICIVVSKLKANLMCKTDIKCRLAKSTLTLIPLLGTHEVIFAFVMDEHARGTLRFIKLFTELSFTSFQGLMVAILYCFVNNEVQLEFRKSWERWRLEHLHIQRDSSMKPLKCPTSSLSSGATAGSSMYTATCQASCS
GLP1R cytotox = cytotoxicity in counter-screen for GLP-1R inverse agonists. AID 624418. HEK293 cAMP-luciferase reporter cells, luminescence, 24 h. 410,000 tested, 0.13% active. Potency, µM (series often up to 38.3 µM), inactives show at the top dose activity change, negative = inhibition, usual class: inhibitors;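 note: loss of luciferase light is scored as toxicity; potency is the fitted concentration of half-maximal effect; % is set by controls: 0 for no effect and ±100 for the full control effect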
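Quantitative HTS format, 1536 wells, 200 cells/uL seeded. Compounds: 23 nL, 24 h, 37 °C. Detection: luciferase reagent, luminescence at 12 min RT; decreased signal taken as cytotoxic.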
MmCpn inh = blocks the Methanococcus maripaludis chaperonin Mm-Cpn. Potency, µM (highest dose often 76.9 µM), without a hit: at the top dose activity, negative = inhibition, usual class: inhibitors. 330,000 tested, 0.031% active. purified Mm-Cpn ATPase, ADP Transcreener TR-FRET; note: potency is the fitted concentration of half-maximal effect; % is set by controls: 0 for no effect and ±100 for the full control effect; nearly all actives have a fitted effect of over 80% in size
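ATPase turnover read by TR-FRET ADP competition (Eu cryptate antibody/ADP-d2, 665/590 nm): 10uM ATP final, 25nM Mm-CPN final, 30 min 37degC after 10-min compound preincubation, pH 7.4 Tris/KCl/MgCl2/DTT buffer.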
CCT chaperon mod = modulators of cytosolic chaperonin (CCT/TRiC) activity | purified chaperonin ATPase assay, HTRF ADP detection, 30 min | 360,000 tested, 0.3% active | activity change, % (test concentration not listed), hits read low | AID 651819; in the data active = activity change below about -30%; note: % is set by controls: 0 for no effect and ±100 for the full control effect
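ATPase activity: ADP formed was measured by HTRF Transcreener (665/615 nm ratio) after 30 min at 37 deg C with 10 uM ATP. Compounds screened at one 76 uM concentration against 40 or 20 nM TRiC in Tris pH 7.4/KCl/MgCl2/DTT buffer.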
uPA surface inh = blocks generation of uPA at the cell surface; cell surface uPA generation assay, qHTS; Potency, µM (titrated, usually from 38.3 µM), for inactives: top-dose activity change, negative = inhibition, usual class: inhibitors; 330,000 tested, 0.31% active; AID 540303; active = well fitted inhibition curve with a large enough effect; inconclusive = small, poorly fitted or top-dose-only effect; inactive = no such curve, though single readings can be large or run the other way; tested in mouse RAW 264.7 cells; note: potency is the fitted concentration of half-maximal effect; % is set by controls: 0 for no effect and ±100 for the full control effect; nearly all actives have a fitted effect of over 55% in size
GLP-1R inv ag = acts as inverse agonist at human GLP-1 receptor | Potency, µM (top dose mostly 38.3 µM), without a hit: at the highest dose activity change, negative = inhibition, usual class: inhibitors | 410,000 tested, 1.6% active | P43220 | HEK293 GLP-1R CRE-luciferase, luminescence, 24 h; GLP-1R form is constitutively active; note: potency is the fitted concentration of half-maximal effect; % is set by controls: 0 for no effect and ±100 for the full control effect; nearly all actives have a fitted effect of over 55% in size
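Constitutively active GLP-1R drives a cAMP-responsive luciferase in stably transfected HEK293 cells; test compounds are added after overnight (12 h) attachment and left 24 hr, and signal loss in luminescence marks inhibition.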
* hit, by the source's call. Rows were chosen to be rich in hits. Some 2.2% of all compounds tested hit in one or more screens of this group. Unless noted, calls come from the whole dose curve; as a rule, active = well fitted curve in the direction sought with a large enough effect; inconclusive = small, poorly fitted or top-dose-only effect, or another doubt; inactive = no such curve, though single readings can be large; an effect the other way counts as inactive or inconclusive.

Results for COc1ccc2c(c1)CC(C(=O)NCCCN1CCN(c3ccc(F)cc3)CC1)CO2 (stereo not drawn) ?
GLP1R cytotox: -8.4%; GLP-1R inv ag: inconclusive

How did Cc1cccc(CCN2C(N(C)C)=NC[C@@H]2CC(C)C)c1 do in these assays?
GLP-1R agonist: 1.3%; GLP1R cytotox: -11.0%; MmCpn inh: -2.1%; CCT chaperon mod: -0.4; uPA surface inh: inconclusive; GLP-1R inv ag: 8.5%

Results for COc1ccc(C2C(=O)N(C3CCCCCC3)CC(=O)N2Cc2ccc(C)cc2)cc1 (stereo not drawn) ?
GLP1R cytotox: -13.1%; GLP-1R inv ag: 4.9%

How did CO/N=C(\C(=O)N[C@@H]1C(=O)N2C(C(=O)[O-])=C(C[n+]3cccc4c3CCCC4)CS[C@H]12)c1csc(N)n1 do in these assays?
GLP-1R agonist: -1.6%

Results for CCN(CC)S(=O)(=O)c1cccc(NC(=O)c2cccc(S(=O)(=O)N3CCCC3)c2)c1 ?
GLP-1R agonist: -4.7%; GLP1R cytotox: -3.5%; MmCpn inh: -1.4%; CCT chaperon mod: -55.5*; uPA surface inh: -5.4%; GLP-1R inv ag: inconclusive

Results for CC(C)c1ccc(Nc2nc(NCc3ccco3)nc(N3CCOCC3)n2)cc1 ?
GLP-1R agonist: 8.6%; GLP1R cytotox: -9.2%; MmCpn inh: -1.1%; CCT chaperon mod: -0.7; uPA surface inh: 2.6%; GLP-1R inv ag: 2.24µM*

Results for O=c1[nH]c(CCl)nc2cc(-c3ccc(F)cc3)sc12 ?
GLP-1R agonist: -1.0%; GLP1R cytotox: -3.6%; MmCpn inh: 0.3%; CCT chaperon mod: -39.5*; uPA surface inh: -17.8%; GLP-1R inv ag: inconclusive

What do the screens show for `CN(C)C=NC(=O)c1[nH]c2ccc(Cl)cc2c1-c1ccccc1`?
GLP-1R agonist: 17.7%; GLP1R cytotox: inconclusive; MmCpn inh: -0.2%; CCT chaperon mod: -1.3; uPA surface inh: -9.7%; GLP-1R inv ag: 11.2µM*

What do the screens show for `COC(=O)c1sc(-c2cccs2)cc1NC(=O)/C=C/C(=O)O`?
GLP-1R agonist: 8.7%; GLP1R cytotox: -1.4%; MmCpn inh: inconclusive; CCT chaperon mod: -41.9*; uPA surface inh: -11.8%; GLP-1R inv ag: inconclusive

How did CN(C)CC(CCC(CN(C)C)C(O)(c1ccccc1)c1ccccc1)C(O)(c1ccccc1)c1ccccc1 (stereo not drawn) do in these assays?
GLP-1R agonist: 18.8%; GLP1R cytotox: inconclusive; MmCpn inh: 3.8%; CCT chaperon mod: -1.5; uPA surface inh: -16.9%; GLP-1R inv ag: 2.82µM*

What do the screens show for `COc1ccc(C(=O)Nc2ccc(C)cn2)c(OC)c1`?
GLP-1R agonist: -18.2%; GLP1R cytotox: 7.8%; MmCpn inh: 1.3%; CCT chaperon mod: 0.0; uPA surface inh: -18.9%; GLP-1R inv ag: 2µM*

Results for C[C@H](/C=C/[C@H](C)C(C)(C)O)[C@H]1CC[C@H]2/C(=C/C=C3C[C@@H](O)C[C@H](O)C3)CCC[C@]12C ?
GLP-1R agonist: 0.1%

What do the screens show for `O=C(CSc1nnc(-c2ccncc2)n1Cc1ccco1)OC1CCCCC1`?
GLP-1R agonist: -10.5%; GLP1R cytotox: 7.3%; MmCpn inh: 1.2%; CCT chaperon mod: 0.3; GLP-1R inv ag: 50.2%

Results for CCOc1ccccc1NC(=O)CN(CCc1ccccc1)S(=O)(=O)c1ccc(C)cc1 ?
GLP1R cytotox: 0.0%; GLP-1R inv ag: 10µM*

What do the screens show for `CCCc1[nH]c2ccc(C#N)cc2c1CCC`?
GLP-1R agonist: -1.6%; GLP1R cytotox: inconclusive; MmCpn inh: -0.1%; CCT chaperon mod: -1.4; uPA surface inh: inconclusive; GLP-1R inv ag: 10µM*

Results for CCCCCCCN1C2=NCCCN2c2ccccc21 ?
GLP-1R agonist: 4.8%; GLP1R cytotox: -27.7%; MmCpn inh: 3.5%; CCT chaperon mod: -1.0; uPA surface inh: -18.7%; GLP-1R inv ag: 10µM*

Results for CC(=O)NC(=S)Nc1sc2c(c1C#N)CCCCC2 ?
GLP-1R agonist: 7.0%; GLP1R cytotox: -0.5%; MmCpn inh: 2.1%; CCT chaperon mod: -30.8*; uPA surface inh: -10.3%; GLP-1R inv ag: 33.9%

How did O=C(C(c1ccccc1)c1ccccc1)N1CCCc2ccccc21 do in these assays?
GLP-1R agonist: 1.4%; GLP1R cytotox: -8.0%; MmCpn inh: 1.7%; CCT chaperon mod: -0.2; uPA surface inh: -1.4%; GLP-1R inv ag: 5.01µM*

What do the screens show for `CCOc1ccc(C2=C(C=C(C#N)C#N)C(c3ccccc3)c3ccccc3O2)cc1` (stereo not drawn)?
GLP-1R agonist: -3.7%; GLP1R cytotox: -12.3%; MmCpn inh: -0.9%; CCT chaperon mod: -2.1; uPA surface inh: 1.3%; GLP-1R inv ag: 6.31µM*

How did COc1cccc(CNc2ncc(C(=O)Nc3cc(OC)c(OC)c(OC)c3)c(C)n2)c1 do in these assays?
GLP-1R agonist: 6.9%; GLP1R cytotox: -14.7%; MmCpn inh: -0.2%; CCT chaperon mod: -1.6; uPA surface inh: 5.62µM*; GLP-1R inv ag: inconclusive

How did O=C(CSc1nc2ccccc2c(=O)n1-c1ccccc1)N1CCc2ccccc2C1 do in these assays?
GLP-1R agonist: 18.9%; GLP1R cytotox: -3.1%; MmCpn inh: 0.1%; CCT chaperon mod: -0.9; uPA surface inh: -6.1%; GLP-1R inv ag: -18.9%

Results for CC(C)c1nn2c(=O)cc(COC(=O)c3ccc(NC(=O)COc4ccccc4)cc3)nc2s1 ?
GLP1R cytotox: -15.7%; GLP-1R inv ag: 9.6%

Results for COc1ccc(Nc2c3c(nc4ccc(NC(=O)c5cc(Cl)ccc5OC)cc24)CCCC3)cc1OC ?
GLP-1R agonist: -6.4%; GLP1R cytotox: inconclusive; GLP-1R inv ag: inconclusive

Results for CCCOc1ccc(Oc2nc(NCC(C)C)nc(N(C)C)n2)nn1 ?
GLP1R cytotox: -3.2%; GLP-1R inv ag: 14.3%

Results for Cc1nc2sccn2c(=O)c1S(=O)(=O)NCC1CCN(Cc2ccc(Cl)cc2)CC1 ?
GLP-1R agonist: 13.1%; GLP1R cytotox: -2.4%; CCT chaperon mod: -0.3; GLP-1R inv ag: 10µM*

How did CN1C(CSCC(F)(F)F)Nc2cc(Cl)c(S(N)(=O)=O)cc2S1(=O)=O (stereo not drawn) do in these assays?
GLP-1R agonist: -3.5%

Results for CCOc1ccc(S(=O)(=O)NCc2nc3cccnc3n2Cc2ccccc2OC)cc1 ?
GLP1R cytotox: -2.0%; GLP-1R inv ag: 16.3%

Results for C[C@@H](C(=O)O)c1ccc(C2CCCCC2)c2ccccc12 ?
GLP-1R agonist: -1.3%
